VP16 counter = Gal4-VP16 reporter inhibition counter-screen; Drosophila S2 Gal4-VP16 UAS-luciferase, luminescence, 20 h; Potency, µM (series often up to 53.6 µM), usual class: inhibitors; 310,000 compounds, 3.5% hits; AID 2546;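 further: Gal4-VP16 expression switched on by copper sulfate through the metallothionein promoter; nearly all actives have a fitted effect of over 50% in size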
Giardia killer = kills Giardia lamblia | 340,000 compounds, 0.15% hits | Giardia lamblia trophozoite viability | activity change, % at 7.66 µM, hits read low | AID 540267; in the data active means activity change below about -80%; inconclusive means between about -30% and that limit;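 further: parasites exposed to compound for two days anaerobically before the ATP read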
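Luminescent ATP signal served as the viability read-out, measured 15-30 min after adding ATP detection reagent to trophozoites that had been incubated with compounds for 48 hrs at 37 deg C anaerobically at 100 cells/well.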
p53 reactivator = re-activators of mutant p53; Potency, µM (doses to about 92.2 µM), most hits filed as activators; 320,000 compounds, 0.063% hits; H1299 p53-A138V BP100-luciferase reporter, luminescence, 24 h; further: nearly all actives have a fitted effect of over 45% in size
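p53-null H1299 cells stably carrying temperature-sensitive p53-A138V and a BP100-luciferase reporter were pinned with compounds (4-point, 1:5 series) and held 24 hrs at 37 deg C. Luminescence was read 10 min after detection reagent.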
ELG1 repair inh = blocks ELG1-dependent DNA repair in HEK293T cells. HEK293T ELG1-luciferase reporter, luminescence, 16 h; DNA damage induced by 5-fluorouridine. Potency, µM (top dose mostly 46.1 µM), hits mostly inhibitors. 330,000 compounds, 2.3% hits. AID 504467; further: nearly all actives have a fitted effect of over 55% in size
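Reporter activity after DNA damage by 5-fluorouridine is monitored. Compound-treated cells incubate 16 hr at 37 °C, then ONE-Glo is added for 30 min before luminescence reading.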
BRCA1 expr act = activators of BRCA1 expression; 380,000 compounds, 1.1% hits; MCF7-BRCA1-FFLuc reporter, luminescence, 48 h; response scale: scaled: vehicle 0%, 10 µM genistein 100%; Potency, µM (doses to about 46.1 µM), usual class: activators; AID 624202; further: nearly all actives have a fitted effect of over 80% in size
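Quantitative HTS in MCF7 cells stably reporting BRCA1 expression via firefly luciferase. Compound treatment lasts 48 h at 37 °C in phenol-red free MEM. Activation is expressed relative to genistein at 10 microM and DMSO.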
RORgamma inh = inhibitors of mouse ROR gamma transcriptional activity | Potency, µM (titrated, usually from 53.6 µM), usual class: inhibitors | Drosophila S2 Gal4-RORgamma UAS-luciferase reporter, 20 h | 310,000 compounds, 5.4% hits; further: nearly all actives have a fitted effect of over 60% in size
Target sequence (P51450 whole entry, looked up, the tested form may be a part): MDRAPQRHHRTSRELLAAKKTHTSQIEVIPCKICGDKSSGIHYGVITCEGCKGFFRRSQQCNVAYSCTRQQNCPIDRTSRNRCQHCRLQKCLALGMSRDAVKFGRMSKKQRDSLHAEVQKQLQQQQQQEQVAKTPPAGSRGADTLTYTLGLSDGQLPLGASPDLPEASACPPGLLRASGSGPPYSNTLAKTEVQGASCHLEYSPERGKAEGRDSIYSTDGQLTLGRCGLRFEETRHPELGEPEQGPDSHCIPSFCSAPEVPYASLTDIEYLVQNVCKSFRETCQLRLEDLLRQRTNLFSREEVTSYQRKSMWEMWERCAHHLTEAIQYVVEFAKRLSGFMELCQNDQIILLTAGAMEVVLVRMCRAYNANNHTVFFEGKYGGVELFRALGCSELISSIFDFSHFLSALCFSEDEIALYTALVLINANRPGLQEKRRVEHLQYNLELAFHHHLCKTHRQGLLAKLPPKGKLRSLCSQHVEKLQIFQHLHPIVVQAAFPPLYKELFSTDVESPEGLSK
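Using a luciferase readout, inhibitors were identified by reduced reporter activity in Drosophila cells coexpressing a copper-inducible Gal4–ROR gamma fusion and UAS-driven Photinus luciferase, incubated 20 hr after 700 uM copper sulfate.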
A number is an active result; 0 = inactive; ? = inconclusive; - = not tested or not shown. Sampled rows, rich in hits. Any-hit rate of the full collection: about 7.6%. Unless noted, the call rests on the fitted dose curve; in most records, active means well fitted curve in the direction sought with a large enough effect; inconclusive means small, poorly fitted or top-dose-only effect, or another doubt; inactive means no such curve, though single readings can be large; an effect the other way counts as inactive or inconclusive.

SMILES | VP16 counter | Giardia killer | p53 reactivator | ELG1 repair inh | BRCA1 expr act | RORgamma inh
CCn1cc(Cl)c(C(=O)N2N=C(c3ccc4ccccc4c3)CC2c2ccccc2O)n1 (stereo not drawn) | 15.8µM | 0 | 0 | ? | 0 | ?
C/C(=N\O)c1oc2ccc3c(C)cc(=O)oc3c2c1C | 0 | 0 | 0 | 0 | 0 | 0
COc1ccc(/C=N/Nc2cc(C)nc(-n3nc(C)cc3C)n2)cc1 | 0.35µM | 0 | 0 | 8.2µM | 0 | 0.32µM
COc1ccc(CC(=O)N2N=C(C)CC2(O)C(F)(F)F)cc1OC (stereo not drawn) | ? | 0 | 0 | 0 | 0 | ?
COc1ccc(NC(=O)N(C)C[C@H]2Oc3c(NS(=O)(=O)c4cccs4)cccc3C(=O)N([C@H](C)CO)C[C@@H]2C)cc1 | - | 0 | 0 | ? | 0 | -
CC(OC(=O)c1ccccc1NS(=O)(=O)c1cccc(N)c1)C(=O)N(C)Cc1ccccc1 (stereo not drawn) | 0 | 0 | 0 | ? | 0 | 0
COc1cc(NC(=O)c2ccc(S(=O)(=O)N(C)c3ccccc3OC)cc2)cc(OC)c1 | - | 0 | 0 | 15µM | 0 | -
c1ccc2c(c1)CC1(CCCC1)n1nnnc1-2 | 0 | 0 | 0 | 0 | 0 | 0.71µM
CC(C)C(=O)N1CCN(c2ccc(NC(=O)c3ccc(Br)o3)cc2)CC1 | 0 | 0 | 0 | 0 | 0 | 0
O=C(Cc1ccccc1)N/N=C/c1ccc[nH]1 | 0 | 0 | 0 | 0 | 0 | 13µM
N#C/C(=N\Nc1cccc2ccccc12)c1nnc2n1CCCCC2 | 3.2µM | 0 | 0 | 0 | 0 | ?
CSc1nc(-c2ccccc2)ccc1C(N)=O | 0 | 0 | ? | ? | 0 | 0
CNC(=O)NNC(=O)c1onc(-c2c(Cl)cccc2Cl)c1C(=O)OC | 0 | 0 | 0 | 0 | 0 | 0
O=C(NNC(=S)NCc1ccccc1)c1ccc(Br)o1 | 0 | 0 | 0 | 0 | 0 | 8.9µM
Cc1cc2cc(CNC(=S)NCc3ccccc3)ccc2n1C | ? | 0 | 0 | 0 | 0 | 18µM
COc1cc(NC(=O)C2CC(=O)N(Cc3ccco3)C2)c(OC)cc1Cl (stereo not drawn) | - | 0 | 0 | 0 | 0 | -
CCCC(C(=O)NC(C)(C)C)N(Cc1ccccc1)C(=O)c1snc(C(N)=O)c1N (stereo not drawn) | - | - | - | - | 0 | -
C=CCNC(=O)/C(C#N)=C/c1c(C)nn(-c2ccccc2)c1Cl | 13µM | 0 | 0 | 0 | 0 | ?
Cc1cccc(NC(=O)CCN2CCN(C/C=C/c3ccccc3)CC2)c1 | 0 | 0 | 0 | ? | 0 | 0
O=[N+]([O-])c1cccc(-c2ccc(/C=N/NC(=S)NCc3ccco3)o2)c1 | 3.2µM | 0 | 0 | ? | 0 | 0.45µM
COc1cc(SC)ccc1C(=O)Nc1nccs1 | ? | ? | 0 | ? | 0 | 7.94µM
O=C(COc1ccccc1)Nc1nc2ccccc2[nH]1 | - | 0 | 0 | ? | 13µM | ?
CC1CCC/C(=N\NC(=S)NCc2ccccc2)C1 (stereo not drawn) | ? | 0 | 0 | 0 | 0 | 11.2µM
Oc1[nH]c2ccc(Br)cc2c1N=NC(=S)Nc1ccc(F)cc1 | 7.9µM | 0 | 0 | ? | 0 | 0.79µM
CC(=O)/C(=N\Nc1ccc(Cl)cc1)Sc1nnc(-c2ccccc2)n1-c1ccccc1 | 6.31µM | 0 | 0 | ? | 0 | 6.31µM
SMILES | VP16 counter | Giardia killer | p53 reactivator | ELG1 repair inh | BRCA1 expr act | RORgamma inh
Nc1nc2c(c(=O)[nH]1)C(c1ccccc1)C1=C(N2)c2ccccc2C1=O (stereo not drawn) | 0 | 0 | 0 | ? | 0 | 0
Cc1[nH]c2ccc(-c3n[nH]c(=S)n3Cc3ccccc3)cc2c1C | 0 | 0 | 0 | 0 | 0 | 10µM
CCCC1(c2ccccc2)NC(=O)N(C/C=C/Cl)C1=O (stereo not drawn) | 0 | 0 | 0 | 0 | 0 | 0
Clc1ccc2nc(-c3ccncc3)cc(-c3ccccc3)c2c1 | 0 | 0 | 0 | 0 | 0 | 0
O=C(N/N=C/c1ccc([N+](=O)[O-])o1)c1cc2ccccc2o1 | ? | -96 | 0 | ? | 0 | ?
COc1ccc(-c2noc(N3CCC(C(=O)Nc4ccccc4OC)CC3)n2)cc1 | 0 | 0 | 0 | 23µM | 0 | 0
CC(C)(C)OC(=O)C[C@H]1C/C=C\C[C@H](CC(=O)N(CCO)Cc2ccccc2)C(=O)N[C@@H](c2ccccc2)COC1=O | - | ? | 0 | 8.2µM | 0 | -
O=c1cc(N2CCc3ccccc32)[nH]c(=O)n1-c1ccc(Cl)cc1 | 0 | 0 | 0 | 0 | 0 | 0
COc1cccc(NC(=O)C2CCC2)c1 | - | 0 | 0 | ? | 0 | -
CCOc1cc(/C=N/N=C(\N)c2nonc2N)cc(Br)c1OCc1cccc2ccccc12 | ? | 0 | 0 | 0 | 0 | 12.6µM
CCN(c1ccccc1)S(=O)(=O)c1ccc(C(=O)NCCCN2CCOCC2)cc1 | - | 0 | 0 | ? | 0 | -
N#C/C(=C(\O)c1ccco1)c1ccccn1 | ? | 0 | ? | ? | ? | ?
CCC(C)c1ccc(C2C3=C(Nc4nc(N)[nH]c(=O)c42)c2ccccc2C3=O)cc1 (stereo not drawn) | ? | 0 | 0 | 0 | 0 | 13µM
O=C1/C(=C/c2cccnc2)Oc2cc(OS(=O)(=O)c3ccc(Cl)cc3)ccc21 | 0 | 0 | 0 | 14.6µM | 0 | 0
CCCCOc1ccc(CNC(=S)N/N=C/c2ccc(OC)c(OC)c2)cc1 | 2.5µM | 0 | 0 | 8.2µM | 0 | 4.5µM
CC(=O)N1CCN(c2ccc(NC(=O)c3ccc(Br)o3)cc2Cl)CC1 | 0 | 0 | 0 | ? | 0 | 0
CCOc1cc(C(=O)NCC2CCCO2)cc(OCC)c1OCC (stereo not drawn) | 0 | 0 | 0 | 0 | 0 | 0
COc1cc(C2Nc3ccccc3C(=O)N2c2ccc(Cl)cc2)c(Cl)cc1OCC(=O)O (stereo not drawn) | 0 | 0 | ? | ? | 2.82µM | 0
CC1=C/C(=N\NC(=O)c2cccs2)CC(C)(C)C1 | 11µM | 0 | 0 | 0 | 0 | 6.3µM
CN(Cc1cccnc1)Cc1cn[nH]c1-c1ccc(-c2ccccc2)cc1 | 0 | 0 | 0 | ? | 0 | 0
Cc1ccccc1OS(=O)(=O)c1cn(C)c(=O)n(C)c1=O | 0 | 0 | 0 | 0 | 0 | 0
CC(=O)Nc1ccc(S(=O)(=O)Nc2nc3c(s2)CCCC3)cc1 | 0 | 0 | 0 | ? | 0 | ?
CCn1nc(-c2ccccc2C)nc2c(=O)n(C)c(=O)nc1-2 | - | -93 | - | - | 0 | -
COc1ccc(NC(=S)NC(=O)c2cccnc2)cc1 | ? | 0 | - | 0 | 0 | 11µM
O=C(Cc1ccccc1)NC(=S)Nc1cc(C(F)(F)F)ccc1Cl | 0 | 0 | 0 | 0 | 0 | 1.6µM
NC(=O)CNC(=O)[C@@H]1CC2(CC(c3cccc([N+](=O)[O-])c3)=NO2)CN1C(=O)c1ccccc1 (stereo partly drawn) | 0 | 0 | 0 | 0 | 0 | 0
Cc1ccccc1CN(C)CC(=O)Nc1cccc(S(=O)(=O)N(C)c2ccccc2)c1 | 0 | 0 | 0 | ? | 0 | ?
CC(NC(=O)Cn1nc(C(=O)O)c2ccccc2c1=O)C12CC3CC(CC(C3)C1)C2 (stereo not drawn) | 0 | 0 | 0 | 0 | 0 | 0
C[C@H](NC(=O)c1ncn2c1c(=O)[nH]c1ccc(Br)cc12)c1ccccc1 | - | - | - | - | 0 | -
CN(C)CCN(C(=O)c1ccc2ccccc2c1)c1nc2cc3c(cc2s1)OCCO3 | 0 | 0 | 0 | ? | 0 | 0

Screening results deposited in PubChem BioAssay by National Center for Advancing Translational Sciences (NCATS).
